From PubChem
Shown are actives, neighbours in structure and some others; about 1.1% of the full set was active somewhere.
Keap1 Nrf2 FP: Keap1-Nrf2 (human) interaction inhibition | Keap1 Kelch-Nrf2 peptide fluorescence polarization, 1536-well | inhibition, % at 9.4 µM | 340,000 tested, 0.15% active | AID 504523; in the data active = inhibition above about 12%;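 note: human Keap1 Kelch domain with fluorescein labeled Nrf2 9mer peptide probe; 0% = neutral control wells and 100% = peptide positive control; higher means more block of Keap1 binding to Nrf2 peptide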
Target sequence (Q14145 whole entry, looked up, the tested form may be a part): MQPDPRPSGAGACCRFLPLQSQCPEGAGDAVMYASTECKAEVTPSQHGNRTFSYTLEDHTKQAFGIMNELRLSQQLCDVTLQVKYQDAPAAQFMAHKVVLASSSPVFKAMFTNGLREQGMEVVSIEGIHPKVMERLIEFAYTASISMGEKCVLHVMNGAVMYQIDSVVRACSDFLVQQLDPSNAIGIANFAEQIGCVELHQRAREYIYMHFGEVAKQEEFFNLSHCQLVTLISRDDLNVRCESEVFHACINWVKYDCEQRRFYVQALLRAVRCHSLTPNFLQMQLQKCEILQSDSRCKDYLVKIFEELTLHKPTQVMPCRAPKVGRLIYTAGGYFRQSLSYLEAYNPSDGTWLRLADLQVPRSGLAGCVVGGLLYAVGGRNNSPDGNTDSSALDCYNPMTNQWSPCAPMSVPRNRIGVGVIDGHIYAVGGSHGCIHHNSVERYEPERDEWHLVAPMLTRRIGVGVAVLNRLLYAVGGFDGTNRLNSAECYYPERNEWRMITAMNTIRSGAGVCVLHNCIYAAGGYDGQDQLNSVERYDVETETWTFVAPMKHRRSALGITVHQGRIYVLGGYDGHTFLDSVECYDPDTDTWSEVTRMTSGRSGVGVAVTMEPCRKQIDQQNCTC
HDAC3 inhib: inhibitors of human histone deacetylase 3; AID 2718; inhibition, % at 8.3 µM; recombinant HDAC3, fluorogenic peptide/trypsin coupled, fluorescence; O15379; 320,000 tested, 0.15% active; in the data active = inhibition above about 26%, passing the limit was not always enough
NSD2 HMT inh: inhibitors of human histone methyltransferase NSD2 | O96028 | NSD2 peptide methylation, AlphaScreen, 120 min | 310,000 tested, 0.54% active | AID 743445 | inhibition, % at 12.5 µM; in the data active = inhibition above about 50%
Casp6 inh: inhibitors of human caspase-6; P55212; purified caspase-6, Z-VEID-R110 cleavage fluorescence; inhibition, % at 12.5 µM; 350,000 tested, 0.53% active; AID 686996;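 active = mean inhibition across replicates at least about 35%, with every replicate also reaching that limit, limit read from the data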;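 note: 0% = median of neutral control wells and 100% = no fluorescence left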
C-LANA FP: blocks KSHV LANA C-terminal domain binding to DNA | MBP-C-LANA/FAM-LBS DNA binding, fluorescence polarization | inhibition, % at 9 µM | 340,000 tested, 0.078% active;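 active = highest replicate inhibition at or above 60% at 9 µM, even if other replicates fall short; inactive = all replicates below 60% inhibition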;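 note: 0% = neutral control wells and 100% = 4 µM acridine orange control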
Glyco luc inh: N-linked glycosylation inhibition. D54 ERlucT glycosylation luciferase reporter, 24 h; percent of 100 nM tunicamycin response. reporter increase, % at 12.5 µM. 360,000 tested, 0.23% active. AID 588692;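 active = mean luciferase reporter signal, scaled so untreated is 0 and the glycosylation-blocking control 100, at or above a set limit in every replicate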;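 note: luciferase carries N-glycosylation sites so blocking glycosylation raises the light; 0% = median of neutral control wells and 100% = median of 100 nM tunicamycin wells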
AlphaScreen art: interferes with AlphaScreen signal, flagging NSD2 false positives | shares compounds with NSD2 HMT inh | 1,500 tested, 9.4% active | AlphaScreen artifact counterscreen, preloaded methylated H4 peptide | AID 1053174 | AC35, µM (top dose mostly 10 µM), inactives show at the top dose activity change, negative = signal loss; call rule not given here
Numbers without * were called inactive; . = no result shown; + = active, no number.

SMILES	Keap1 Nrf2 FP	HDAC3 inhib	NSD2 HMT inh	Casp6 inh	C-LANA FP	Glyco luc inh	AlphaScreen art
O=C(CN(C(=O)c1csnn1)c1cccc2ccccc12)NCc1ccc(F)cc1	2	4	-5	0	1	-4	.
O=C(Nc1ccc2c(c1)[C@@H]1C[C@H](CC(=O)N3CCCCC3)O[C@H](CO)[C@@H]1O2)NC1CCCC1	.	.	.	1	.	.	.
N#Cc1ccccc1OCC(=O)OCC(=O)N1CCN(C(=O)c2ccco2)CC1	-3	-2	57*	-1	-3	4	-3%
O=C(C1CC1)N1CCc2[nH]c3ccccc3c2C1	1	-20	100*	.	0	6	-3%
COCCCNC(=S)N(CCO)Cc1cc2cc3c(cc2[nH]c1=O)OCCO3	-4	-6	0	1	4	2	.
COc1cccc(/C=C(/C#N)c2ccc(F)cc2)c1OCc1cccc(C(=O)O)c1	0	6	-4	.	2	-1	.
CCCCn1c(NS(=O)(=O)c2ccccc2)c(S(=O)(=O)c2ccc(C)cc2)c2nc3ccccc3nc21	-17	-4	102*	98*	0	2	-2%
N#C[C@@H]1[C@H](c2ccc(C#Cc3cccc(F)c3)cc2)[C@@H](CO)N1C(=O)C1CC1	.	.	.	-1	.	.	.
O=C(c1ccccc1)c1cc2ccccc2oc1=O	4	0	113*	.	2	1	0%
COCC(=O)N1C[C@H](C)[C@H](OC)CN(C)C(=O)c2ccc(NC(=O)c3ccccc3)cc2OC[C@H]1C	.	.	.	2	.	.	.
N=C1S/C(=C\c2ccc(-c3ccccc3C(=O)O)o2)C(=O)N1c1ccc2c(c1)OCO2	2	.	99*	20	1	1	-4%
CCCc1cn(CC[C@H]2CC[C@@H](NC(=O)C3CCC3)[C@@H](CO)O2)nn1	.	.	.	0	.	.	.
CN(C)c1cccc2c1C(=O)c1ccccc1C2=O	3	4	60*	5	-3	1	2.2µM*
COc1ccc(S(=O)(=O)Nc2ccc3c(c2)C(=O)N([C@@H](C)CO)C[C@@H](C)[C@H](CN(C)C)O3)cc1	.	.	.	-1	.	.	.
O=C(CCCN1C(=O)/C(=C/c2cccs2)SC1=S)Nc1ccc(O)c(C(=O)O)c1	.	.	53*	.	.	.	-14%
CS(=O)(=O)N1CCCC(C(=O)Nc2ccc(F)cc2)C1 (stereo unspecified)	-4	-6	0	1	2	0	.
CCC(=O)N1[C@H](CO)[C@@H](c2ccc(-c3ccc(F)cc3)cc2)C12CN(C(C)=O)C2	.	.	.	1	.	.	.
COc1ccccc1OCC(=O)Nc1ccc(S(=O)(=O)N2CCN(C)CC2)cc1	-2	0	4	-1	0	-1	.
Cc1nc(N)sc1-c1nnc(SCC(=O)Nc2ccccc2C(F)(F)F)n1C	-3	-1	125*	.	-2	-1	0%
CNC[C@@H]1Oc2ccc(NC(=O)Nc3ccc(F)cc3)cc2C(=O)N([C@H](C)CO)C[C@@H]1C	.	.	.	-2	.	.	.
COc1cccc(CNC(=O)CCCn2ccc3cc(S(=O)(=O)N4CCCC4)ccc32)c1	0	-3	-13	3	-1	0	.
CCOc1ccccc1/C=N/NC(=O)c1nnn(-c2nonc2N)c1CN1CCC(C)CC1	-3	6	83*	-1	1	4	-9%
Cc1cc2c(NC(=O)CCCC(=O)O)cccc2nn1	3	1	-6	6	-4	1	.
Cc1nc(N2CCN(Cc3ccccc3)CC2)nc2c1C(=O)CC(c1ccco1)C2 (stereo unspecified)	-4	-1	1	.	-2	-5	.
CO[C@@H]1CN(C)C(=O)c2ccc(NC(=O)C3CCCC3)cc2OC[C@@H](C)N(C)C[C@H]1C	.	.	.	-2	.	.	.
SMILES	Keap1 Nrf2 FP	HDAC3 inhib	NSD2 HMT inh	Casp6 inh	C-LANA FP	Glyco luc inh	AlphaScreen art
CCOC(=O)c1c(NC(=O)/C=C\C(=O)O)sc(C)c1-c1ccccc1	-8	-4	-2	0	0	0	.
COC(=O)CC1=NN(c2ccc(OC)cc2)C(=O)/C1=C\c1ccc(Cl)cc1	-5	7	55*	2	2	2	-2%
COc1ccc2c(c1)c1nc3ccccc3nc1n2CCn1c(=O)oc2ccccc21	-2	-2	58*	.	0	3	0%
Cc1cc(/C=C\c2nc(O)c([N+](=O)[O-])c(=O)[nH]2)c(C)n1-c1ccccc1	-1	0	62*	61*	1	0	-8%
Cc1ccccc1NC(=O)CN1CCC(C(=O)c2ccc3c(c2)OCCO3)CC1	-4	10	56*	-2	1	-2	-3%
COc1c(F)c(F)c(C(=O)Nc2cccc(Cl)c2N2CCOCC2)c(F)c1F	1	9	56*	.	0	-3	0%
O=C(/C=C/c1ccco1)Nc1cccc(C(=O)Nc2ccccc2C(=O)O)c1	4	3	76*	60*	25	0	0%
Oc1cccc(/C=N/NC(=S)Nc2cccnc2)c1O	-3	-8	79*	.	0	-3	-6%
O=C(O)c1cc(C(=O)O)cc(-c2ccc(/C=c3/sc4nc5ccccc5n4c3=O)o2)c1	-4	.	.	.	16	.	.
COc1ccc2c3c([nH]c2c1)[C@@H](CO)N(C(=O)NC(C)C)CC31CN(C(=O)c2cnccn2)C1	.	.	.	1	.	.	.
CC(C)c1ccc(NC(=S)N2CCCC(c3ccc(F)cc3)=N2)cc1	-5	3	60*	1	0	0	0%
N#Cc1c(-c2ccco2)nc(SCC(=O)Nc2cccc(Cl)c2)[nH]c1=O	-3	4	33	.	1	1	.
Cc1onc(-c2c(Cl)cccc2Cl)c1C(=O)ONC(=O)c1cc(C(F)(F)F)cc(C(F)(F)F)c1	2	8	59*	-5	-1	0	0%
CO[C@@H]1CN(C)C(=O)c2cc(NS(C)(=O)=O)ccc2OC[C@@H](C)N(C(=O)c2ccc3c(c2)OCO3)C[C@H]1C	.	.	.	-1	.	.	.
Cc1cc(C)nc(NS(=O)(=O)c2ccc(Br)s2)c1	-3	3	.	7	1	-1	.
COc1ccc(C(=O)C(OC(=O)c2ccc(C)c(NC(C)=O)c2)c2ccccc2)cc1 (stereo unspecified)	-3	2	50*	.	0	-1	-5%
Cc1ccc(S(=O)(=O)c2ccc(Cl)cc2)cc1S(=O)(=O)N1CCOCC1	4	-3	116*	.	1	-5	1%
CN(Cc1nc2ccccc2c(=O)[nH]1)C(=O)c1cc2c(s1)CCCCC2	-4	-3	52*	-4	-1	1	-2%
O=C1Nc2ccccc2/C1=N\N=C\c1ccc(O)c(O)c1	-6	8	119*	36*	11	-1	3µM*
CCCN(C)C[C@H]1Oc2cc(C#CCN(C)C)ccc2S(=O)(=O)N([C@@H](C)CO)C[C@H]1C	.	.	.	0	.	.	.
CCOC(=O)C1=C(C)N=c2s/c(=C/c3ccc(OCC(=O)O)cc3)c(=O)n2C1c1cc(OC)c(OC)c(OC)c1 (stereo unspecified)	-4	8	10	3	-1	-1	.
NC(=O)c1[nH]cnc1N=NN(CCO)Cc1ccccc1	.	.	69*	0	.	0	-2%
Cc1ccc(S(=O)(=O)N2CCN(C(=O)C(F)(F)F)C2c2ccc(N(C)C)cc2)cc1 (stereo unspecified)	1	-2	122*	-1	2	1	-3%
